Results reported in PubChem BioAssay (EPA / NIEHS).
Calls of active or inactive are those of the source. The calls were made as follows: active = hit-call score of the fitted dose curve at least 0.9, where 1 is the maximum; inactive = score below 0.9.

What follows are compounds tested on HGF (gene 3082) (assay: LTEA_HepaRG_HGF: Life Technologies and Expression Analysis (LTEA) Assay for Hepatocyte Growth Facto (HGF) using HepaRG (AID 2283505)). Conditions: mRNA level, 48 h; actives raise or lower the signal.
Protocol: LTEA_HepaRG is a cell based, multiplexed-readout assay that uses HepaRG, a human liver cell line, with measurements taken at 48 hours after chemical dosing on a 96-well plate.LTEA_HepaRG_HGF is one of 102 assay component(s) measured in the LTEA HepaRG cell culture assay. It is a marker of Cell proliferation, survival, death.Data from the assay component LTEA_HepaRG_HGF was analyzed into 1 endpoint. This assay endpoint, LTEA_HepaRG_HGF, was analyzed with bidirectional fitting relative to DMSO as the negative control and baseline of activity. Using a type of inducible reporter, measures of mRNA induction for gain or loss-of-signal activity can be used to understand regulation of transcription factor activity. To generalize the intended target to other relatable targets, this assay endpoint is annotated to the growth factor intended target family, where the subfamily is hepatocyte growth factor.
A total of 1060 chemcials from the ToxCast library were tested in eight-point concentration-response experiments. Cell culture and cytotoxicity assays were conducted at Thermo Fisher Scientific's Custom Services facility (Madison, WI). A single lot of human HepaRG cells (Thermo Fisher Scientific, Frederick, MD) was used for the cell culture experiments. 96-well format collagen type I coated plates of human HepaRG cells were prepared using established methods. Briefly, cryopreserved HepaRG cells were thawed, plated at a density of approximately 100,000 cells/well in HepaRG Thaw, Plate, and General Purpose media (HPRG770, Thermo Fisher Scientific), and incubated for 48 hours. 0.5% DMSO was selected as vehicle control to balance the requisite need of DMSO in HepaRG cultures to maintain differentiation (for example, baseline metabolism, proportions of hepatocytes vs. cholangiocytes), while enabling further hepatic receptor pathway activation (for example, PXR and CAR) in response to chemical exposure. 48 hours after plating, the culture medium was replaced with HepaRG Serum-Free Incudtion Media. Cells were exposed to each test chemical in duplicate and maintained in CO2 incubators for another 48 hours. Chemical plates were thawed to room temperature and 200x concentrations of treatment groups were prepared. 8-point conentration-reponse curves were made with the highest exposure at 100 uM, followed by half-log dilutions, all in 0.5% DMSO. Each test plate contained variouse controls, induction positive controls (1mM phenobarbital), cytotoxicity positive controls ([…] aflatoxin B1), vehicle controls (0.5% DMSO), and total lysis controls (0.5% DMSO). Cell morphology images were taken using an Essen IncuCyte FLR automated microscope, with six 96-well plates imaged in about 24 minutes. Images were captured and exported and JPEG files. Spent culture media was transfered to black-well plates for the LDH assay, and remaining media was sorted at -80 C for later use. Cells were treated with RLT buffer and frozen until shipped for gene expression analysis. Total RNA was isolated from the cell suspension in 75 uL of Buffer RLT (Qiagen, Germantown, MD 20874) by Quintiles/Expression Analysis (Durham, NC) using a custom isolation procedure. Total RNA from each plate well was transferred to a preamplification plate. Fluidigm's 96.96 Dynamic ArrayTM (Fluidigm, Amsterdam, the Netherlands) technology was used for gene expression analyses by quantitative reverse transcription polymerase chain reaction (qRT-PCR, performed by Quintiles/Expression Analysis, Durham, NC)89. Standard TaqManTM Assays (Applied Biosystems/ThermoFisher Scientific, Foster City, CA) were used to assess the expression of 93 genes selected based on their selectivity and sensitivity to important hepatic receptors known to be modulated by environmental chemicals; importance in human hepatocyte functionality; and hepatotoxicity. […]
For `COCCOCCOCCOC`, the outcome was “inactive”.
`CCNc1ccccc1` was tested, and the outcome was “inactive”.
`COC(=O)c1ccccc1O` was tested, and the outcome was “inactive”.
With `C=CCCCCCCCCC(=O)O` the outcome was “inactive”.
In the case of `CC(C)=CCC/C(C)=C\CO`, the outcome is reported as “inactive”.
`CCCCC(CC)COC(=O)CCCCCCCCC(=O)OCC(CC)CCCC` (stereo not given) was tested, and the outcome was “inactive”.
For `CCN(C(=O)c1cc(C)cc(OC[C@H](C)Nc2ccncc2)c1)C(C)C`, the AC50 was 33.8 µM (active).
With `CC/C(=C\C(=N/O)C(N)=O)C(C)[N+](=O)[O-]` (stereo not given) the outcome was “inactive”.
`O=C(O)CCN(C1(C(=O)NO)CCCC1)S(=O)(=O)c1ccc(Oc2ccc(F)cc2)cc1` was tested, and the outcome was “inactive”.
For `Nc1cccc(N)c1`, the outcome was “inactive”.
With `CC(C)CCCCCCOC(=O)c1ccc(C(=O)OCCCCCCC(C)C)c(C(=O)OCCCCCCC(C)C)c1` the outcome was “inactive”.
In the case of `CC(C)CCO`, the outcome is reported as “inactive”.
For `CC(C)=CCCC(C)CCO` (stereo not given), the outcome was “inactive”.
In the case of `COc1ccc(/C=C/S(=O)(=O)NC(=O)c2ccc(C)cc2Cl)cc1`, the outcome is reported as “inactive”.
With `O=P(OC(CCl)CCl)(OC(CCl)CCl)OC(CCl)CCl` the outcome was “inactive”.
For `CCc1cc(SCc2sc(-c3ccc(C(F)(F)F)cc3)nc2CN2CCN(c3ccc(OC)cc3)CC2)ccc1OCC(=O)O`, the AC50 was 7.66 µM (active).
In the case of `CNCc1ccc(NC(=O)c2c[nH]c3c2C(=O)CCC3)cc1`, the outcome is reported as “inactive”.
For `CC1(C)C(=O)N(Br)C(=O)N1Br`, the outcome was “inactive”.
With `C1N2CN3CN1CN(C2)C3` the outcome was “inactive”.
With `Cc1[nH]cnc1C[C@H]1CCc2c(C)c3ccccc3n2C1=O` the AC50 was 10.2 µM (active).
In the case of `C[C@](N)(Cc1ccc(O)c(O)c1)C(=O)O`, the outcome is reported as “inactive”.
For `O=c1n(CC2CO2)c(=O)n(CC2CO2)c(=O)n1CC1CO1` (stereo not given), the outcome was “inactive”.
`Cn1c(=O)c2c(ncn2C)n(C)c1=O` was tested, and the outcome was “inactive”.
With `Nc1ccc(Nc2ccccc2)cc1` the outcome was “inactive”.
For `C1=CCCC=CCCC=CCC1`, the outcome was “inactive”.
For `O=C(OC[C@H]1O[C@@H](OC(=O)c2cc(O)c(O)c(OC(=O)c3cc(O)c(O)c(O)c3)c2)[C@H](OC(=O)c2cc(O)c(O)c(OC(=O)c3cc(O)c(O)c(O)c3)c2)[C@@H](OC(=O)c2cc(O)c(O)c(OC(=O)c3cc(O)c(O)c(O)c3)c2)[C@@H]1OC(=O)c1cc(O)c(O)c(OC(=O)c2cc(O)c(O)c(O)c2)c1)c1cc(O)c(O)c(OC(=O)c2cc(O)c(O)c(O)c2)c1`, the AC50 was 15.2 µM (active).
With `COc1ccc(-n2nc(C(F)F)cc2-c2ccc(S(C)=O)cc2)cc1` (stereo not given) the outcome was “inactive”.
`CCCCCCCCCCCCc1ccccc1` was tested, and the outcome was “inactive”.
For `CCOCCOCCOCCO`, the outcome was “inactive”.
With `CC[C@H](C)C(=O)O[C@H]1C[C@@H](C)C=C2C=C[C@H](C)[C@H](CC[C@@H]3C[C@@H](O)CC(=O)O3)[C@H]21` the outcome was “inactive”.
For `COCCOc1cc2cc(C(=O)NC3CCN(C(C)C)CC3)n(CC(=O)Nc3ccc(Cl)cn3)c2cn1`, the outcome was “inactive”.
`Cn1cnc([N+](=O)[O-])c1Sc1ncnc2nc[nH]c12` was tested, and the outcome was “inactive”.
For `CCCC(=O)OCC`, the outcome was “inactive”.
`CCCCCCCCCCCCCCCO` was tested, and the outcome was “inactive”.
`CC(C)=CCCC(C)=CC=O` was tested, and the outcome was “inactive”.
For `CCOC(=O)COc1ccc2c(c1)CC(NCC(O)c1cccc(Cl)c1)CC2` (stereo not given), the outcome was “inactive”.
In the case of `Cc1c(-c2cccnc2)c2ccccc2n1CCCCC(=O)O`, the outcome is reported as “inactive”.
`CCCN(C1CCN(C(=O)C2CCNCC2)CC1)[C@@H]1CCc2ccc(OC)cc2C1` was tested, and the outcome was “inactive”.
For `Nc1nc2ncc(CNc3ccc(C(=O)N[C@@H](CCC(=O)O)C(=O)O)cc3)nc2c(=O)[nH]1`, the outcome was “inactive”.
For `O=C(O)CC(O)C(=O)O` (stereo not given), the outcome was “inactive”.
